Results filed as inconclusive are left out. A call without a number means that no potency is given here. Activity calls are given as the source filed them. The call rests on the fitted dose curve; in most records, active means well fitted activation curve with a large enough effect; inconclusive means small, poorly fitted or top-dose-only effect, or another doubt; inactive means no such curve, though single readings can be large or run the other way.
These molecules were tested against Rap guanine nucleotide exchange factor 3 (Homo sapiens) (UniProt O95398) (assay: Counterscreen qHTS for agonist of cAMP-regulated guanine nucleotide exchange factor 3 (EPAC1) (AID 1645889; further: nearly all actives have a fitted effect of over 40% in size)). Settings: EPAC1 Rap1B-BODIPY-GDP exchange, fluorescence; series mostly up to 154 µM.
In short: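 Measured: fluorescence of BODIPY-GDP bound to Rap1B, which falls as exchange proceeds. Conditions include 50 uM competing GDP, 5 and 30 min reads, and a later cAMP challenge for antagonist detection.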

Q: Which Potency does the source give for `CCCCC[C@@H](C)N1C[C@H](COCc2ccccc2)Oc2cc(N3CC[C@@H](O)C3)ccc2S1(=O)=O` here?
A: Its Potency is “inactive”.

Q: With `COC(=O)c1ccc2nc(-c3ccc(OC)c(OC)c3)c(Cc3ccccc3)n2c1` as the molecule, how does the Potency read?
A: Its Potency is “inactive”.

Q: Which Potency does the source give for `COc1ccc(C2CC(=O)c3c(O)cc(O)cc3O2)c(CC=C(C)C)c1OC` (centres undefined) here?
A: The Potency was “inactive”.

Q: Which activation does the source give for `CCOc1ccccc1CNC(=O)Cn1nc(C)c2c(C)n(-c3ccc(C)cc3)nc2c1=O` here?
A: The activation was 18.3% [at 30.8 µM] (inactive).

Q: How did the Potency turn out when `Nc1nc(N)c(-c2cccc(C(F)(F)F)c2)c(Cc2cccc(C(F)(F)F)c2)n1` was run?
A: Its Potency is “inactive”.

Q: `CCCCC[C@H](C)N1C[C@@H](COCc2ccccc2)Oc2cc(N3CC[C@H](O)C3)ccc2S1(=O)=O` was tested. Which Potency did it give?
A: The Potency was “inactive”.

Q: For `COCOCCn1cc(CN2CCS(=O)(=O)N(Cc3ccc(-c4ccc(F)cc4)cc3)C(CC(C)C)C2=O)nn1` (centres undefined), which Potency is on record?
A: Its Potency is “inactive”.

Q: With `CCO[C@H]1OC(C(=O)NCc2ccccc2)=C[C@@H](c2ccc(C(F)(F)F)cc2)[C@@H]1CCCO` as the molecule, how does the Potency read?
A: The Potency was “inactive”.

Q: With `CC(C)(C)c1ccc(S(=O)(=O)NC(=O)C2(C)CCN2C(=O)Cc2ccc(-c3ccccc3)cc2)cc1` (centres undefined) as the molecule, how does the activation read?
A: Its activation is 6.27% [at 30.8 µM] (inactive).

Q: For `Cc1cccc(N2CC(C(=O)Nc3nnc(SCC(=O)NCC4CCCO4)s3)CC2=O)c1` (centres undefined), which Potency is on record?
A: The Potency was “inactive”.

Q: Which activation does the source give for `CCC(C)n1c(SCC(=O)Nc2ccc3[nH]c(=O)[nH]c3c2)nc2ccccc2c1=O` (centres undefined) here?
A: The activation was 13.5% [at 30.8 µM] (inactive).

Q: `O=C(Nc1ccccc1N1CCCCC1)c1cnccn1` was tested. Which activation did it give?
A: Its activation is 21.6% [at 30.8 µM] (inactive).

Q: For `COCC(=O)Oc1c(Sc2ccccc2[N+](=O)[O-])c(C)nn1C(C)(C)C`, which Potency is on record?
A: The Potency was “inactive”.

Q: For `O=C(O)c1cc(NN=Nc2cccc([N+](=O)[O-])c2)cc([N+](=O)[O-])c1`, which activation is on record?
A: The activation was 8.61% [at 30.8 µM] (inactive).

Q: `O=C(CSc1nccn1Cc1ccc(Cl)cc1)Nc1ccc2c(c1)OCO2` was tested. Which Potency did it give?
A: Its Potency is “inactive”.

Q: For `Cc1occc1C(=O)N/N=C/C1=C(N2CCOCC2)C(=C/c2ccc(Cl)cc2Cl)/CC1`, which Potency is on record?
A: The Potency was “inactive”.

Q: Which activation does the source give for `COc1cccc(C(=O)/C=C/c2ccc(OCC#N)c(OC)c2)c1` here?
A: Its activation is 12.6% [at 30.8 µM] (inactive).

Q: How did the activation turn out when `CC1(C(=O)NS(=O)(=O)c2ccc3ccccc3c2)CCN1C(=O)Cc1ccc(-c2ccccc2)cc1` (centres undefined) was run?
A: Its activation is 21.8% [at 30.8 µM] (inactive).

Q: For `Cc1cc2c(cc1C)C(c1ccccc1OC(C)C)CC(=O)N2` (centres undefined), which Potency is on record?
A: Its Potency is “inactive”.

Reference: PubChem BioAssay (NCATS)
